Bioassay records from PubChem BioAssay.
AHR activator: activators of human aryl hydrocarbon receptor; AHR-responsive luciferase reporter cells, luminescence; activation, % at 5 µM; P35869; 320,000 compounds, 2.5% hits; in the data active = activation above about 47%;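 note: 0% = vehicle wells and 100% = reference agonist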
ADAM10 inh: inhibits human ADAM10. inhibition, % at 7 µM. AID 720582. recombinant ADAM10, EDANS/DABCYL FRET peptide cleavage, 3 h. O14672. 370,000 compounds, 0.62% hits;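 active = inhibition above a per-campaign cutoff equal to the mean of compounds falling between control-based bounds plus 3 SD, cut at about 20% in these data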;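 note: 0% = DMSO wells while the 100% control is not disclosed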
ADAM17 inh: ADAM17 inhibition, QFRET primary screen | P78536 | recombinant ADAM17, EDANS/DABCYL FRET peptide cleavage | inhibition, % at 6.95 µM | 370,000 compounds, 0.83% hits | AID 720648;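 active = inhibition above the mean of compounds lying between control limits plus 3 SD, set per campaign, cut at about 8.5% in these data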;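 note: 0% = DMSO-only wells as the low control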
Target sequence (P78536 215-824 limits assumed): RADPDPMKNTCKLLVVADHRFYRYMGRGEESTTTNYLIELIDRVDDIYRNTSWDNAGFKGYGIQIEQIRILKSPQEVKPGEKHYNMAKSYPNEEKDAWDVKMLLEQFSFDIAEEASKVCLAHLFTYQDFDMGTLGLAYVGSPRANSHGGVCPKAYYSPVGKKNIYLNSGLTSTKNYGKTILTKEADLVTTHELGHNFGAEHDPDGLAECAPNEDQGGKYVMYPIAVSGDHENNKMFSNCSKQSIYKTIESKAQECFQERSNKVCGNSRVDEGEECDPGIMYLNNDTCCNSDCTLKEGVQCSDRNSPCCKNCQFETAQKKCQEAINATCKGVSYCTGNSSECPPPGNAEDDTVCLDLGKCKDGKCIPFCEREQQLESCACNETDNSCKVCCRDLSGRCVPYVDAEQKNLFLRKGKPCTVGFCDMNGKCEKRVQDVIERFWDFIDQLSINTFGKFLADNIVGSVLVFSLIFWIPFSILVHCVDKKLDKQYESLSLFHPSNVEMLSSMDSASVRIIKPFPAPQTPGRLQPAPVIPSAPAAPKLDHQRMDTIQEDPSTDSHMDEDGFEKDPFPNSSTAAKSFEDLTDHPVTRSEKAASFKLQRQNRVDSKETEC
NR3A LBD binder: modulates the human NR3A ligand-binding domain. NR3A LBD differential scanning fluorimetry, Tm shift; 0% = protein alone, 100% = glycine-bound protein. Tm shift relative to glycine control, % at 25 µM. 340,000 compounds, 2.5% hits;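 active = melting temperature shift of at least 10% of the positive control shift, at one fixed dose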
KLK7 zymogen act: activates the human kallikrein-7 zymogen; AID 652039; 370,000 compounds, 0.9% hits; purified proKLK7, EDANS-DABCYL substrate fluorescence; 100% is mature enzyme control, 0% vehicle; activation, % at 7 µM;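 active = activation above the mean of all tested compounds plus 3 SD, computed per campaign excluding outliers beyond control limits, cut at about 13% in these data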
rCAG binder: molecules binding r(CAG) RNA repeats; inhibition, % at 3 µM; 370,000 compounds, 1.3% hits; AID 651821; r(CAG) RNA repeat, TO-PRO-1 dye displacement fluorescence;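 active = inhibition above the plate cutoff, the mean of all test compounds on that plate plus 3 SD, cut at about 35% in these data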;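 note: 0% = DMSO alone and 100% = 100 µM mitoxantrone as full dye displacement; higher means more dye released from RNA so lower well fluorescence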
Active calls of the source: *; i = inactive; · = not tested or not shown. Hits are enriched below; roughly 7% of the tested compounds scored in any of these assays.

SMILES | AHR activator | ADAM10 inh | ADAM17 inh | NR3A LBD binder | KLK7 zymogen act | rCAG binder
NC(=O)C1CCN(C(=O)CC2(CC(=O)O)CCCCC2)CC1 | 0.2 | -8.9 | -6.2 | -0.8 | 0.0 | 1.0
Brc1cc2[nH]cnc2c2ccccc12 | 63.0* | 4.8 | 3.9 | -31.1 | 0.6 | 9.9
c1ccc(Cn2nnnc2C(c2cccs2)N2CCCCCC2)cc1 (stereo not drawn) | 1.6 | 18.5 | 5.8 | 4.2 | 0.1 | -4.3
CCN(CC)CCN1C(=O)C(O)=C(C(C)=O)C1c1ccccc1[N+](=O)[O-] (stereo not drawn) | 22.6 | -11.8 | -10.5 | 1.5 | -0.7 | -1.1
Oc1ccc(Nc2nc(-c3ccccc3F)nc3ccccc23)cc1 | 4.4 | 10.0 | 3.9 | 25.2* | -0.1 | 1.3
COc1cc(NC(=O)c2ccc3c(c2)OCO3)c2ncccc2c1 | 65.5* | -3.6 | -3.2 | -16.1 | -0.1 | 2.8
COc1cc(/C=C/C(=O)c2ccc(NS(=O)(=O)c3ccc(C)cc3)cc2)cc(OC)c1O | -1.1 | 4.0 | 0.6 | 11.2* | -0.4 | 47.0*
COc1ccc(C2(C(=O)NCCc3ccccc3)CCCC2)cc1 | 0.8 | 1.0 | -3.1 | 0.1 | -0.2 | -6.8
CCOc1ccc(-c2nnc(SCC(=O)Nc3ccc4c(c3)c3ccccc3n4CC)n2N)cc1 | 11.3 | 2.1 | -3.5 | -1.7 | 0.2 | 5.0
CC[C@@H]1C=C(C(=O)O)[C@H](c2ccc(Br)cc2)N1S(=O)(=O)c1ccc(C)cc1 | 1.0 | -8.5 | -4.8 | 2.1 | -0.2 | 27.4
O=C(Nc1ccc(NC(=O)c2ccco2)cc1)c1ccc2c(c1)OCO2 | -7.2 | -2.1 | -8.7 | 12.3* | 1.2 | 4.1
COc1ccc(CC(=O)N(Cc2ccccc2)c2ccccc2C(=O)Nc2cc(OC)ccc2OC)cc1 | · | 3.2 | 1.3 | · | 1.4 | 5.5
CC(C)CCN=Cc1c(O)n(-c2ccccc2)c(=O)c2ccccc12 | -2.4 | -15.7 | -6.5 | -1.1 | 0.5 | -2.8
O=C(Nc1ccc2c(c1)C(=O)c1ccccc1-2)c1ccccc1 | · | -8.7 | -5.1 | 17.7* | 0.1 | 1.3
Clc1nccnc1N/N=C/c1ccc(Br)cc1 | 62.5* | -17.2 | -3.2 | 2.5 | 0.7 | -2.3
COc1ccc([N+](=O)[O-])cc1NC(=O)COC(=O)c1ccccc1C(=O)c1ccccc1 | 2.2 | -1.1 | -2.7 | -8.0 | 0.0 | -0.2
O=C(CSc1nc2ccccc2[nH]1)Nc1ccc(F)cc1 | -1.5 | -10.5 | -0.5 | -1.3 | 0.4 | 0.9
O=c1cc(-c2ccc(O)cc2)oc2ccc3ccccc3c12 | -4.2 | -53.0 | -12.3 | 24.5* | -19.4 | 17.5
CCCCn1c(N)c(N(CC(C)C)C(=O)C2CCN(S(=O)(=O)c3ccc(C)c(C)c3)CC2)c(=O)[nH]c1=O | 1.2 | -14.3 | -6.7 | -1.3 | -0.6 | -0.3
CC(Oc1cccnc1[N+](=O)[O-])C(=O)Nc1ccc(Cl)cn1 (stereo not drawn) | 56.3* | -4.1 | 0.0 | 1.0 | 0.3 | 0.1
COc1ccc(C)cc1NC(=O)C(NCC1CCCO1)c1ccccc1 (stereo not drawn) | 9.0 | 0.6 | 2.1 | 14.8* | 0.1 | -4.2
O=c1[nH]c(/C=C/c2ccc(OC(F)F)cc2)nc2c1cnn2-c1ccccc1 | 75.3* | -2.1 | -1.3 | 3.6 | -2.2 | 2.5
CCCCOC(=O)c1ccc(NC(=O)CSC2=Nc3ccccc3C3CC=NN23)cc1 (stereo not drawn) | 13.7 | 2.3 | 1.4 | 9.7 | -0.3 | 11.0
COc1ccc(N(CC(=O)Nc2ccc(F)c(Cl)c2)S(=O)(=O)c2c(C)noc2C)cc1 | 5.8 | -7.7 | -5.4 | 15.6* | 0.8 | 6.5
COc1ccc2sc(NC(=O)NC(=O)c3c(Cl)cccc3Cl)nc2c1 | 6.1 | 10.4 | -1.2 | 17.6* | -0.1 | 14.9
SMILES | AHR activator | ADAM10 inh | ADAM17 inh | NR3A LBD binder | KLK7 zymogen act | rCAG binder
Cc1ccc(N/N=C(\C#N)C(=O)c2ccsc2)cc1 | 36.8 | 4.4 | -0.6 | 3.1 | -0.1 | 21.9
O=C1NC[C@H](CCCCN2CCN(CC3CCCCC3)C(=O)C2=O)N(CCc2ccccc2)C1=O | · | -4.5 | -2.1 | · | -0.2 | 1.7
CCOC(=O)c1c(C2COc3ccccc3O2)csc1NC(=O)c1ccccc1 (stereo not drawn) | -1.0 | 4.3 | -2.0 | 10.9* | -0.1 | 0.8
CC1=NOC(=O)/C1=C\c1ccc(-c2cccc(Cl)c2)o1 | 5.6 | · | · | -3.3 | · | ·
COc1cc(NC(=O)CN2C(=O)C(=O)N(CC(C)C)C2=O)cc(OC)c1 | · | -17.6 | 0.4 | 29.2* | 0.6 | 2.0
O=C(CCC(=O)OCC(=O)c1ccccc1)Nc1cccc(Cl)c1 | 0.1 | 1.2 | -3.6 | 23.7* | 0.7 | -1.7
O=c1ccnc(SCCc2ccc([N+](=O)[O-])cc2)[nH]1 | 1.8 | 2.8 | -3.8 | 1.2 | -0.2 | -1.2
O=C(NCCc1ccccc1)OCc1cn(Cc2ccc(Cl)cc2)nn1 | · | -5.3 | -6.2 | · | 0.2 | -0.5
Cn1c(SCc2ccc(Cl)cc2)nnc1-c1ccc2nonc2c1 | -5.5 | 1.1 | -4.4 | 0.3 | 0.4 | -2.7
COC(=O)c1ccc(C)c(NC(=O)CCSc2ccc(C)cc2)c1 | 6.5 | 7.0 | 0.1 | 4.3 | 0.1 | -2.0
Cc1ccccc1CN1CCCCC(NC(=O)c2ccc(-c3ccccc3)cc2)C1=O (stereo not drawn) | · | 13.3 | 3.1 | · | -0.1 | 3.2
Cc1ccc(-c2nc(Nc3ccc(N4CCOCC4)cc3)c3ccccc3n2)cc1 | 70.5* | 1.6 | 1.9 | 6.6 | -0.1 | 11.1
O=C(NCCC(=O)N1CCNC1=O)OCc1ccccc1 | 2.7 | 3.5 | 1.8 | 13.7* | -0.8 | 1.3
COc1ccc(-c2ncn(CCc3ccccc3OC)c2CC(C)C)cc1 | · | 8.7 | 3.6 | · | 0.0 | 0.2
Oc1ccc(Cl)cc1/C=C/c1ccc2cccc(O)c2n1 | · | 5.0 | 5.8 | 30.3* | 0.0 | 32.0
Cc1ccccc1Cn1cc(NC(=O)c2cc(C3CC3)on2)cn1 | 74.2* | 2.5 | -3.9 | 0.2 | 1.0 | -4.5
Cc1nc(SCC(=O)Nc2nc3ccccc3s2)c(C#N)c(C)c1C | -11.1 | -57.6 | -18.7 | -0.2 | -0.7 | 2.6
C=C(C)COc1ccc(-c2[nH]ncc2Oc2ccccc2OCC)c(O)c1 | 25.0 | -1.7 | -5.0 | 11.1* | 0.6 | 0.3
c1ccc(Nc2nnc(-c3ccc4c(c3)OCO4)o2)cc1 | · | -9.9 | -4.2 | · | -0.2 | 3.1
O=C(OC12CCCN(C1)/C(=C/c1cccc(Cl)c1)C2)c1cccc(F)c1 (stereo not drawn) | · | 3.6 | 2.5 | · | 0.5 | -0.1
CCOC(=O)c1sc(NC(=O)Nc2ccc(Cl)cc2)cc1C | 18.0 | 5.4 | 6.4 | 27.4* | -0.8 | 24.7
COc1cccc(NC(=O)c2ccccc2-c2nc(-c3ccccc3)no2)c1 | 17.8 | 9.3 | 0.9 | -0.8 | -0.2 | 6.9
Nc1ccc(C(=O)Nc2nc3ccccc3s2)cc1 | 12.8 | -34.3 | -8.4 | 7.7 | -0.6 | 2.0
